hcDAF12 agonist – H. contortus DAF-12 nuclear receptor activators, primary screen, cell-based, luminescence, HEK293, lit1-tk-luc reporter | AID 652067, 2013 | 370,000 tested, 1.4% active | HEK293 hcDAF-12 lit1-tk-luc reporter; 0% DMSO, 100% Δ7-dafachronic acid | activation, % at 6.8 µM;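 active means activation above the mean of all tested compounds plus 3 SD, cut at about 5.5% in these data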;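 further: 100% = response to 3 µM Δ7-dafachronic acid high control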
DAX1 inh-1 – DAX1 (NR0B1) inhibitors on StAR promoter, primary screen, cell-based, luminescence, SF-1 (NR5A1), full-length DAX-1 | HEK293T StAR-luciferase reporter, SF-1/DAX-1 repression relief | inhibition, % at 6.8 µM | 370,000 tested, 1.1% active | AID 652010, 2013;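 active means inhibition above the mean over all tested compounds plus 3 SD, cut at about 3.6% in these data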;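 further: 0% = DAX-1 cells with DMSO and 100% = cells lacking DAX-1 with DMSO; higher inhibition means more luminescence from relief of DAX-1 repression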
ssDAF12 agonist – S. stercoralis DAF-12 nuclear receptor activators, primary screen, cell-based, luminescence, HEK293, GRIP1 co-expression, lit1-tk-luc. activation, % at 6.8 µM. HEK293 ssDAF-12/GRIP1 lit1-tk-luc reporter; % of 3 µM dafachronic acid response. Nuclear hormone receptor DAF-12 (Strongyloides stercoralis). 370,000 tested, 1% active;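 active means activation above the mean over all tested compounds plus 3 SD, cut at about 0.9% in these data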;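 further: 0% = DMSO-only wells and 100% = 3 µM delta7-dafachronic acid wells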
hgDAF-12 ag – H. glycines DAF-12 receptor agonists, primary screen, cell-based, luminescence, HEK293, GAL4 fusion, UAS-luciferase; activation, % at 6.8 µM; HEK293 GAL4-hgDAF12 UAS-luciferase reporter, agonist luminescence; normalized to butyrate control; 370,000 tested, 1.8% active; Nuclear hormone receptor DAF-12 (Heterodera glycines), GAL4 fusion;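 active means activation above a cutoff set at the mean of all screened compounds plus 3 SD, cut at about 10% in these data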;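 further: 0% = DMSO wells and 100% = sodium butyrate wells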
SMARCA2 activ – SMARCA2 (BRM) function activators, primary screen, cell-based, luminescence, high throughput; MG213 cells, MMTV-luciferase reporter, dexamethasone, overnight; activation, % at 9.1 µM; 370,000 tested, 1% active; in the data active means activation above about 7.8%;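 further: 0% = vehicle wells and 100% = reference activator wells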
DAX1 inh-2 – DAX1 (NR0B1) inhibitors, primary screen, cell-based, HEK293, Gal4-DAX1, luciferase luminescence. Nuclear receptor subfamily 0 group B member 1 (Homo sapiens), P51843. AID 504766, 2011. inhibition, % at 6.75 µM. 340,000 tested, 0.99% active. HEK293 Gal4-DAX1 luciferase reporter;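 active means inhibition above the mean over all tested compounds plus 3 SD, cut at about 4.2% in these data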;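 further: 0% = DAX1-transfected cells with DMSO and 100% = empty-vector control cells with DMSO; inhibition shows as a rise in luminescence from relieved DAX1 repression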
Target sequence (P51843 207-470 limits assumed): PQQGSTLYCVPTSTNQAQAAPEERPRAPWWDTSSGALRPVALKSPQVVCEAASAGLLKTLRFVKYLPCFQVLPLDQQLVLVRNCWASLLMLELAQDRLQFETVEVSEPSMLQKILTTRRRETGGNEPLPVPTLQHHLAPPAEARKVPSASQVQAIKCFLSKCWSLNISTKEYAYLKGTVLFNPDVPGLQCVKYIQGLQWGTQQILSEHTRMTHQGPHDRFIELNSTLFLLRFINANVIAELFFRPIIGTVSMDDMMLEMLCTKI
SMARCA2 act conf – SMARCA2 (BRM) function activators, confirmation, cell-based, luminescence, triplicate; shares compounds with SMARCA2 activ; MG213 cells, MMTV-luciferase with dexamethasone, overnight; MG213 cells expressing E1A, Rb sequestered; DMSO wells 0%, reference activator 100%; activation, % at 9.1 µM; 3,500 tested, 30% active;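 active means activation above its plate's cutoff, the mean activation of tested wells plus 3 SD, cut at about 7.9% in these data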
VP16 Luc act – GAL4-VP16 luciferase reporter activation, counter-screen for SMARCA2 (BRM) activator project, cell-based, pG5luc, luminescence, high throughput; shares compounds with SMARCA2 activ; AID 686939, 2013; HEK293 GAL4-VP16 pG5luc reporter; scaled: DMSO wells 0%, SAHA wells 100%; activation, % at 9.1 µM; 3,500 tested, 41% active;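 active means activation above the solvent-only control well mean plus 3 SD, averaged across control plates, cut at about 5.2% in these data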
An asterisk follows results filed as active; · = no result given. The list is not random: actives were taken first. Their share in the collection is about 4.8%.

SMILES	hcDAF12 agonist	DAX1 inh-1	ssDAF12 agonist	hgDAF-12 ag	SMARCA2 activ	DAX1 inh-2	SMARCA2 act conf	VP16 Luc act
Cc1ccc(C(=O)CNc2ccc(C)c(Cl)c2)cc1	0.1	0.6	-1.3	-0.7	2.8	0.7	·	·
CC(=O)Oc1ccc(C2=Cc3ccc(OC(C)=O)cc3OC2C)cc1 (configuration not stated)	0.1	-2.4	-1.0	-0.1	8.2*	-1.3	8.0*	6.5*
COc1ccc2nc(-c3ccc(CN4CCC(c5nc6ccccc6[nH]5)CC4)cc3)c(-c3ccccc3)nc2c1	-2.8	-2.8	-2.1	-0.8	7.5	·	·	·
Cn1c(N)c(C(=O)COC(=O)c2ccc(Cl)c(S(=O)(=O)N3CCCCC3)c2)c(=O)n(C)c1=O	1.0	0.9	-1.8	-2.6	11.6*	0.0	-0.7	-1.5
CC(C)c1ccc(C(=O)CN2C(=O)NC3(CCc4ccccc43)C2=O)cc1 (configuration not stated)	-0.5	-0.2	-1.6	4.0	10.5*	0.1	2.7	0.1
O=C(COC(=O)c1ccc(Cl)c(S(=O)(=O)N2CCCCC2)c1)NC1CCCCC1	-0.6	1.4	0.1	0.3	14.6*	1.5	1.9	-1.4
Brc1ccc(N2O[C@H]3C=C[C@@H]2C3)nc1	4.6	0.5	0.1	0.4	2.1	·	·	·
Cc1ccccc1N1CCN(S(=O)(=O)c2ccc3c(c2)oc(=O)n3C)CC1	-2.8	-0.9	-1.7	-1.8	-0.5	·	·	·
COc1ccc(/C=N/Nc2cc(C)nc3c(C)cccc23)cc1	-2.0	-0.3	-2.1	2.2	9.1*	-0.7	31.7*	0.9
C[C@H]1CCCCO[C@@H](CN(C)CC2CC2)[C@@H](C)CN([C@@H](C)CO)C(=O)c2cc(NS(=O)(=O)c3ccccc3)ccc2O1	-1.6	0.5	-1.2	-3.7	-5.2	·	·	·
O[C@H](COc1cccc(Cl)c1)CN1CCC(C(O)(c2ccccc2)c2ccccc2)CC1	-2.9	-0.3	-1.0	6.2	-0.3	·	·	·
COc1ccc2c(c1)oc(=O)c1cc(OC)ccc12	0.4	2.7	-0.3	12.7*	9.1*	4.6*	19.8*	6.5*
CCN(CC)CCOc1ccc2c(c1)C(=NO)c1cc(OCCN(CC)CC)ccc1-2	2.6	2.3	-0.8	9.4	23.4*	2.7	75.8*	0.0
CN(C)CCNc1ccc2ncn3c4ccc(O)cc4c(=O)c1c23	-0.8	-6.2	-0.9	-7.0	15.5*	-2.1	140.8*	2.4
Cc1ccc(CN2CCCCC(NC(=O)c3cccc(F)c3)C2=O)cc1 (configuration not stated)	-2.3	-0.3	-0.9	-1.2	0.1	·	·	·
O=S(=O)(c1ccc(Br)s1)N1CCC(c2nc3ccccc3o2)CC1	-3.6	-0.6	-0.5	-2.2	-6.5	·	·	·
Cc1nc2nc(C)c(NS(=O)(=O)c3ccc4c(c3)CCCC4)c(=O)n2[nH]1	0.7	0.2	-1.0	-3.9	8.9*	-1.2	-1.5	3.2
Cc1ccc(NC(=S)Nc2cc(C)on2)cc1	3.5	1.4	0.5	9.1	8.6*	·	4.4	13.2*
COc1ccc(NC(=O)c2ccc(-c3ccc(-c4noc(C)n4)cc3C)cc2)cc1N1CCN(C)CC1	-2.8	0.7	-1.6	2.0	13.0*	-0.6	16.8*	-0.5
COc1ccc(C(=O)/C=C/c2ccccc2)c(O)c1	0.8	0.6	-1.0	8.2	8.2*	0.9	3.8	2.0
Cc1ccc2c(ccc[n+]2CC(=O)c2ccccc2)c1	2.2	0.2	-1.1	2.8	11.7*	0.1	-4.1	-0.1
CCOc1ccc(C(C)=O)cc1CN1C(=O)NC2(CCCCCC2)C1=O	-2.3	-0.1	-1.3	0.2	-3.7	0.2	·	·
O=C(NCCN1CCCCCC1)c1ccc(N2CCCC2=O)cc1	2.1	-0.1	-0.3	1.8	0.0	-1.0	·	·
CC(C)(C)S(=O)(=O)N1C[C@@H]2C(=C(CCO)C[C@@H]3C(=O)N(c4ccccc4)C(=O)[C@@H]32)[C@H]1CCO	3.3	-0.9	-0.7	-0.5	6.4	·	·	·
Nc1cc(N)nc(SCCc2ccccc2)n1	0.0	0.2	-1.1	3.9	9.5*	0.3	2.5	1.2
SMILES	hcDAF12 agonist	DAX1 inh-1	ssDAF12 agonist	hgDAF-12 ag	SMARCA2 activ	DAX1 inh-2	SMARCA2 act conf	VP16 Luc act
O=C(NCCC1=CCCCC1)NC1CCCCC1	4.4	2.8	0.3	10.6*	8.7*	1.4	8.1*	8.7*
CCOC(=O)c1sc(NC(=O)CN2CCCC2)c(C(=O)OCC)c1C	-1.8	-0.9	-1.2	2.0	1.3	-0.6	·	·
O=C(c1ccccc1)N1CC[C@H]2[C@H](CCCN2Cc2ccccc2)C1	1.4	0.4	-1.6	-0.2	3.2	·	·	·
Cc1cc(NC(=O)CSc2nnnn2-c2cc(Cl)ccc2C)no1	-0.9	0.4	-0.8	1.8	8.1*	-0.4	-2.8	0.6
COC(=O)c1sc(NC(=O)COc2cccc3ccccc23)nc1C	0.6	-0.1	-0.6	1.1	10.4*	0.3	3.8	1.8
O=C(NCc1cccs1)c1ccc([N+](=O)[O-])cc1Cl	-1.8	0.8	-1.3	2.5	13.4*	-0.3	1.5	1.6
COc1ccc(NC(=S)N(CCc2c(C)[nH]c3ccccc23)Cc2cccnc2)cc1	-3.6	1.3	-1.6	0.1	9.1*	-0.3	-1.8	0.2
Cc1ccccc1Cn1cc(NS(=O)(=O)c2cn(C)nc2C)cn1	-1.4	-1.6	-1.1	-1.7	8.8*	0.7	-1.9	2.0
O=C(CN1C(=O)NC2(CCc3ccccc32)C1=O)NCC(=O)Nc1ccc(F)cc1 (configuration not stated)	-0.9	1.2	-0.7	6.0	8.2*	-0.2	-4.2	1.8
CC1CCN(c2ccc(NC(=O)Cc3ccccc3)cc2)CC1	0.1	1.0	-1.0	3.7	1.8	-0.4	·	·
COc1ccc(CN(CCC#N)CCC2(c3ccccc3)CC(C)N(C)CC2C)cc1OC (configuration not stated)	-1.3	0.7	-0.5	-0.8	7.5	-0.3	·	·
O=C(Nc1ccc(OC(F)(F)F)cc1)c1cnccn1	1.6	1.3	-0.3	9.2	8.1*	6.4*	9.4*	11.1*
